Holding throughout (experiment): DAPPL (digital affinity profiling via proximity ligation, sequencing); 10 mM Tris-HCl pH 7.5, 50 mM NaCl, 1 mM DTT, 4% glycerol, room temperature, 30 min; GST-TFs on glutathione beads, 16-mer random dsDNA library, 0.1% formaldehyde crosslink after washing; high values mean tight binding
Common to all, as to conditions: protein: recombinant; tags: N-terminal GST; dsDNA, one strand shown

Assay [1] has as its target T1, FLI1 (Homo sapiens, UniProt Q01543 1-452).
T1 sequence: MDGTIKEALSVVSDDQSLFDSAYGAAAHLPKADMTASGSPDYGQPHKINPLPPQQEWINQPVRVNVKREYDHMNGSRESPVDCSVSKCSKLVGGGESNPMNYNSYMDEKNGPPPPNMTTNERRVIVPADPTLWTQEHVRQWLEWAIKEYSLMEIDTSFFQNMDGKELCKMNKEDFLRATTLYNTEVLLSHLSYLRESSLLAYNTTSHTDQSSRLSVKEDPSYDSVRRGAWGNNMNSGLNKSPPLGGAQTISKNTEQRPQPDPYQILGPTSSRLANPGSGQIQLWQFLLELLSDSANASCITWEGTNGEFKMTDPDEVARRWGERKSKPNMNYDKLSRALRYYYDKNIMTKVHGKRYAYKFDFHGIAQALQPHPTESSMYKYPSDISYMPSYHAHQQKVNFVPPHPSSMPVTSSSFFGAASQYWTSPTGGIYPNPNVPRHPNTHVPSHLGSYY
The method in brief:
(§1)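 Sequencing on an Illumina NextSeq500 followed washing, crosslinking with 0.1% formaldehyde, proximity ligation (BsaI/T4 ligase, 1 h, 37 °C) and PCR amplification of pools that had been incubated for 30 min at room temperature with 200 nmole of a random double-stranded 16-mer DNA library in Tris/NaCl/DTT/glycerol buffer. Each pool held DNA-barcoded human transcription factors, expressed in yeast as GST fusions and captured on glutathione beads, plus a tag-only sample. Binding signal is a hexamer's read frequency for a factor divided by its frequency in the tag-only sample.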

For assay [2], the target named is T2, ELK1 (Homo sapiens, UniProt P19419 1-428).
T2 sequence: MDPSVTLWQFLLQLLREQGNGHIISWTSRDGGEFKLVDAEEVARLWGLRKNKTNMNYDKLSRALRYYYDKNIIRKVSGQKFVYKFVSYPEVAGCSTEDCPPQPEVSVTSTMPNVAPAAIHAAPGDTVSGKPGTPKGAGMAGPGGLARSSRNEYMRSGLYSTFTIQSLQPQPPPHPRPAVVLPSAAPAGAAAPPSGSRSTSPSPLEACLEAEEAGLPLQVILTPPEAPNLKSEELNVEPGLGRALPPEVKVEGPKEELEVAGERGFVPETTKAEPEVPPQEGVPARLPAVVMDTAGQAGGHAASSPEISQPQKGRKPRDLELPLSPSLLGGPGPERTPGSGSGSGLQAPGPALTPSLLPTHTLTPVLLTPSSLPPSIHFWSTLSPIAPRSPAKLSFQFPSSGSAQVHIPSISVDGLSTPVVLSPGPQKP
The method in brief: as §1

Assay [3] concerns the target T3, GABPA (Homo sapiens, UniProt Q06546 1-454).
T3 sequence: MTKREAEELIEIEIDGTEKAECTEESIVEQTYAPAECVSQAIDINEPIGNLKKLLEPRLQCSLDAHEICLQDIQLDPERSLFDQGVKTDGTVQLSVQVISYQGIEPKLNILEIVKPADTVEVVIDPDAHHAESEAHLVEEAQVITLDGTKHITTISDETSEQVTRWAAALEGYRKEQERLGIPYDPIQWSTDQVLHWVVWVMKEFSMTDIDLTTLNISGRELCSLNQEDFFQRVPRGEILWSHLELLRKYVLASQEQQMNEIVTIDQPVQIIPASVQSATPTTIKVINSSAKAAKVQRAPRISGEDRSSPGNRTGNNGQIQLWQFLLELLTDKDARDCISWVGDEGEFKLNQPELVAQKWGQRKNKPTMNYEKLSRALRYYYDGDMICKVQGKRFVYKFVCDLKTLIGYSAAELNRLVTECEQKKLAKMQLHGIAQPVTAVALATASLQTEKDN
The method in brief:
as §1

The target of assay [4] is T4, ERG (Homo sapiens, UniProt P11308 1-479).
T4 sequence: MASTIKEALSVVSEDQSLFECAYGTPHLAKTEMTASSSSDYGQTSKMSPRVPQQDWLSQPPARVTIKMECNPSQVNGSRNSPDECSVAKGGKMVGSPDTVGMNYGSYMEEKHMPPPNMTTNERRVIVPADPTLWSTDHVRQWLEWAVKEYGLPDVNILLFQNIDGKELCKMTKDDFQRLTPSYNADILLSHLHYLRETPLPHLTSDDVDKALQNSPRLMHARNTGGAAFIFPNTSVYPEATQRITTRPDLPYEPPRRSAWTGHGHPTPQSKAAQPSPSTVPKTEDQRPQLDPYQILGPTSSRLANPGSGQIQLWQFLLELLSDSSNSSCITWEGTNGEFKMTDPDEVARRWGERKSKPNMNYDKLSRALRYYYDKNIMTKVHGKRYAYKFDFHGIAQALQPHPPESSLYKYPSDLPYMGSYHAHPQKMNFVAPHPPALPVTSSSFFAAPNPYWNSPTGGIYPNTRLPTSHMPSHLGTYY
In outline:
as §1

Assay [5] has as its target ELF1 (Homo sapiens, UniProt P32519 1-619). The method in brief:
as §1

In assay [6] the target is T5, EHF (Homo sapiens, UniProt Q9NZC4 1-300).
T5 sequence: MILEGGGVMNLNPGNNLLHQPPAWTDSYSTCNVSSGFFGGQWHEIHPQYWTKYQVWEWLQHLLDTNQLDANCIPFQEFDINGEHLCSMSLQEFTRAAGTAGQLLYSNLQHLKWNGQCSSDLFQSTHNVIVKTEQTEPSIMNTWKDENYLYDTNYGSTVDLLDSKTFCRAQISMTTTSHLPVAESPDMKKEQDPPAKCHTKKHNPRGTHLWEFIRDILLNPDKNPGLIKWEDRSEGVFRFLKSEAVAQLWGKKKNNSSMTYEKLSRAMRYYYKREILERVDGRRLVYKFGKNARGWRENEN
In outline:
as §1

The target in assay [7] is SPI1 (Homo sapiens, UniProt P17947 1-270). In outline: as §1
Assay [8] addresses SPIB (Homo sapiens, UniProt Q01892 1-262). In outline: as §1
Assay [9] deals with T6, ELK3 (Homo sapiens, UniProt P41970 1-407).
T6 sequence: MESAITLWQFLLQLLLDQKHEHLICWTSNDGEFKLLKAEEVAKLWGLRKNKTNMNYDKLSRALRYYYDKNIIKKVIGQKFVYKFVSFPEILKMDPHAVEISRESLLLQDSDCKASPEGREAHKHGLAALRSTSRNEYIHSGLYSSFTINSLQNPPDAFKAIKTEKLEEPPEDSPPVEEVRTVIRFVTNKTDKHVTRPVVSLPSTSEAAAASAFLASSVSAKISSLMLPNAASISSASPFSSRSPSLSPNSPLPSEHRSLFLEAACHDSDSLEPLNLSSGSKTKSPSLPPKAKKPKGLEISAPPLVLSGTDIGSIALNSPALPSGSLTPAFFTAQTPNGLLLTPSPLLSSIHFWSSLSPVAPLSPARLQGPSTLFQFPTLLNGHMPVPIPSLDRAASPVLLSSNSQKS
The method in brief:
as §1

These results are taken from paper PMC7862700, “An all-to-all approach to the identification of sequence-specific readers for epigenetic DNA modifications on cytosine”.

SPIB, sequence (Q01892 whole entry): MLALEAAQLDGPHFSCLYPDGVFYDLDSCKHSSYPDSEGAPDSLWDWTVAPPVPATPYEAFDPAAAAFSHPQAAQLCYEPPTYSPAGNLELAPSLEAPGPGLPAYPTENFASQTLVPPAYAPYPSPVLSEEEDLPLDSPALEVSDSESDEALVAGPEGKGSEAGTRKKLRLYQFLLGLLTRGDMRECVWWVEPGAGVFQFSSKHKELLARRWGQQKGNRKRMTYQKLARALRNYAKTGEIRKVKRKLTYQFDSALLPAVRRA
ELF1, sequence (P32519 whole entry): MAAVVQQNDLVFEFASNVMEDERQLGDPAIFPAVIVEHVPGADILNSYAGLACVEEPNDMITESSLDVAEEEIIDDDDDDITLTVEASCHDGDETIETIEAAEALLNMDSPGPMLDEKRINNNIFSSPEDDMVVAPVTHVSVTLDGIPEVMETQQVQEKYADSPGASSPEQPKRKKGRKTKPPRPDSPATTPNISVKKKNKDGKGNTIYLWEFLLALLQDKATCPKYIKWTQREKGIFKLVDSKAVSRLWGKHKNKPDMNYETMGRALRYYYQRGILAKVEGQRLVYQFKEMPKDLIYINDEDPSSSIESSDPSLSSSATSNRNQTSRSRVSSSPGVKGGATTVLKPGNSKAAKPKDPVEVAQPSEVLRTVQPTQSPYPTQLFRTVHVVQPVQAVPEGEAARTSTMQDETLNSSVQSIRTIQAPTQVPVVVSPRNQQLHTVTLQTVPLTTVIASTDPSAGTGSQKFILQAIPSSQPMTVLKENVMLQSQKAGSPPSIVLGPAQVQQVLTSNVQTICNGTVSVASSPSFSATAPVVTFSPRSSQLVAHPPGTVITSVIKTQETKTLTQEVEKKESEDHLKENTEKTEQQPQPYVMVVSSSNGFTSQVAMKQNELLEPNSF

For the sequence TTGAAA, the binding signal in [1] is 1.22 fold enrichment (6-mer frequency, TF over GST control); in assay [2], 1.25 fold enrichment (6-mer frequency, TF over GST control); in assay [3] it was 1.11 fold enrichment (6-mer frequency, TF over GST control); in [4], 1.09 fold enrichment (6-mer frequency, TF over GST control); in assay [5], 1.23 fold enrichment (6-mer frequency, TF over GST control); in assay [6], 1.23 fold enrichment (6-mer frequency, TF over GST control). Besides, the binding signal in assay [7] is 1.18 fold enrichment (6-mer frequency, TF over GST control); in assay [8], 1.1 fold enrichment (6-mer frequency, TF over GST control); in assay [9] it was 1.09 fold enrichment (6-mer frequency, TF over GST control).

Take CGTTCG: the binding signal in [1] is 1.15 fold enrichment (6-mer frequency, TF over GST control); in assay [2], 1.14 fold enrichment (6-mer frequency, TF over GST control); in assay [3], 1.23 fold enrichment (6-mer frequency, TF over GST control); in [4], 1.17 fold enrichment (6-mer frequency, TF over GST control); in [5], 1.22 fold enrichment (6-mer frequency, TF over GST control); in [6], 1.25 fold enrichment (6-mer frequency, TF over GST control). Moreover, the binding signal in assay [7] is 1.1 fold enrichment (6-mer frequency, TF over GST control); in assay [8] it was 1.14 fold enrichment (6-mer frequency, TF over GST control); in assay [9], 1.24 fold enrichment (6-mer frequency, TF over GST control).

In the case of ACGCTT, the binding signal in assay [1] is 1.4 fold enrichment (6-mer frequency, TF over GST control); in assay [2], 1.34 fold enrichment (6-mer frequency, TF over GST control); in assay [3] it was 1.37 fold enrichment (6-mer frequency, TF over GST control); in assay [4] it was 1.33 fold enrichment (6-mer frequency, TF over GST control); in [5] it was 1.37 fold enrichment (6-mer frequency, TF over GST control); in assay [6] it was 1.35 fold enrichment (6-mer frequency, TF over GST control). Further, the binding signal is 1.23 fold enrichment (6-mer frequency, TF over GST control) in assay [7]; 1.5 fold enrichment (6-mer frequency, TF over GST control) in assay [8]; 1.44 fold enrichment (6-mer frequency, TF over GST control) in assay [9].

Take GCCTAC: the binding signal in [1] is 1.18 fold enrichment (6-mer frequency, TF over GST control); in [2], 1.17 fold enrichment (6-mer frequency, TF over GST control); in [3] it was 1.28 fold enrichment (6-mer frequency, TF over GST control); in assay [4] it was 1.25 fold enrichment (6-mer frequency, TF over GST control); in assay [5] it was 1.21 fold enrichment (6-mer frequency, TF over GST control); in assay [6], 1.25 fold enrichment (6-mer frequency, TF over GST control). Further, the binding signal in [7] was 1.18 fold enrichment (6-mer frequency, TF over GST control); in assay [8], 1.21 fold enrichment (6-mer frequency, TF over GST control); in assay [9] it was 1.1 fold enrichment (6-mer frequency, TF over GST control).

Turning to TATATT, the binding signal in [1] was 1.34 fold enrichment (6-mer frequency, TF over GST control); in assay [2], 1.33 fold enrichment (6-mer frequency, TF over GST control); in assay [3], 1.47 fold enrichment (6-mer frequency, TF over GST control); in assay [4], 1.41 fold enrichment (6-mer frequency, TF over GST control); in assay [5] it was 1.47 fold enrichment (6-mer frequency, TF over GST control); in assay [6], 1.43 fold enrichment (6-mer frequency, TF over GST control). Besides, the binding signal is 1.3 fold enrichment (6-mer frequency, TF over GST control) in assay [7]; 1.34 fold enrichment (6-mer frequency, TF over GST control) in [8]; 1.3 fold enrichment (6-mer frequency, TF over GST control) in assay [9].

Take ATCTTC: the binding signal in assay [1] is 1.68 fold enrichment (6-mer frequency, TF over GST control); in assay [2], 1.52 fold enrichment (6-mer frequency, TF over GST control); in assay [3] it was 1.48 fold enrichment (6-mer frequency, TF over GST control); in [4], 1.51 fold enrichment (6-mer frequency, TF over GST control); in [5], 1.64 fold enrichment (6-mer frequency, TF over GST control); in assay [6], 1.46 fold enrichment (6-mer frequency, TF over GST control). Besides, the binding signal was 1.52 fold enrichment (6-mer frequency, TF over GST control) in assay [7]; 1.6 fold enrichment (6-mer frequency, TF over GST control) in assay [8]; 1.59 fold enrichment (6-mer frequency, TF over GST control) in assay [9].

With TAATAA, the binding signal in [1] is 1.17 fold enrichment (6-mer frequency, TF over GST control); in assay [2] it was 1.19 fold enrichment (6-mer frequency, TF over GST control); in [3], 1.21 fold enrichment (6-mer frequency, TF over GST control); in assay [4], 1.22 fold enrichment (6-mer frequency, TF over GST control); in [5] it was 1.16 fold enrichment (6-mer frequency, TF over GST control); in assay [6], 1.24 fold enrichment (6-mer frequency, TF over GST control). Further, the binding signal in assay [7] was 1.09 fold enrichment (6-mer frequency, TF over GST control); in assay [8], 1.27 fold enrichment (6-mer frequency, TF over GST control); in [9], 1.05 fold enrichment (6-mer frequency, TF over GST control).
